Growth data for 23 compounds are collected here from PubChem BioAssay (NCI).

Structures are written as SMILES. About 83,000 compounds went through this panel and 20% of them were active in at least one assay; those are over-represented in the sample as a whole.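 Note: values are percent growth. 100 is the growth of untreated cells, values between 100 and 0 indicate rising inhibition; between -100 and 0 indicates cell death.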 Unmarked numbers belong to inactive results. Activity calls are given as the source filed them. The calls were made as follows: active = growth percent below 10; inactive = the rest.

The experiment concerns HL-60(TB) leukemia. The experiment is described as follows: NCI-60 one-dose screen, 48 h (100 = growth as untreated, 0 = no growth, -100 = all killed). As to conditions: 10 µM unless noted.
As to `COc1ccccc1CNCCCCCCCCCCCCN1C(=O)c2ccc3c4c(ccc(c24)C1=O)C(=O)N(CCCCCCCCCCCCNCc1ccccc1OC)C3=O`, the growth was 85.8%.
`O=C(NNC(=O)c1cccc(Cl)c1)c1ccccc1`: the growth is 94.3%.
For `COC(=O)CC1=C(C)/C(=C/c2[nH]c(-c3ccc[nH]3)cc2OC)N=C1C` the value was -29.2% (active); for `COc1cc(C=Nc2oc(-c3ccccc3)c(-c3ccccc3)c2C#N)cc(CN2CCCCC2)c1O`, 92.5%.
In the case of `O=S(O)c1cc(Cl)cc(Cl)c1OCc1ccccc1`, the growth is 109%.
For the compound `CN(C)c1ccc(/C=C2/C=C(c3ccccc3)OC2=O)cc1`, the growth was 4.38% (active).
On to `COc1cc(CCCO)c(OC)c(OC)c1OC`, for which the growth was 98.4%.
With `Cc1cn(-c2cc(NC(=O)c3ccc(C)c(Nc4nccc(-c5cnccn5)n4)c3)cc(C(F)(F)F)c2)cn1`, the growth is 33.4%.
For `Cn1c(N2NC(=O)C(N=Nc3ccc(S(N)(=O)=O)cc3)C2=O)nc(-c2ccco2)c(C#N)c1=O` (stereo not drawn) the value was -41.4% (active).
Turning to `CCOc1ccc(-n2nc(C(=O)NCc3ccccc3OC)nc2-c2cc(OC)c(OC)c(OC)c2)cc1`, the growth is 19.1%.
Consider `CC1(C)CC(=O)CC2(C1)N=C(N)Nc1nc3ccccc3n12` (stereo not drawn), for which the growth is 92.5%.
For `CCC(=O)Oc1ccc2ccccc2c1` the value was 103%.
Take `CCOC(=O)c1ccccc1-c1c2ccc(=[N+](C)C)cc-2oc2cc(N(C)C)ccc12`: the growth is -14.3% (active).
Regarding `S=c1nc(CS)[nH]c2ccccc12`, the growth is 101%.
On to `C#CCOC(=O)[C@]1(C)CCC[C@]2(C)[C@H]3C[C@H]4C(C(C)C)=C[C@]3(CC[C@H]21)[C@@H]1C(=O)CCC(=O)[C@@H]14`, for which the growth was 64.7%.
Take `Cc1ccc(NCCNCC(C)(C)O)c2c(=O)c3ccc(Cl)cc3sc12`: the growth was -48.3% (active).
In the case of `COc1ccc(NC(=O)COCCOCCNC[C@@H]2C(=O)O[C@H]3[C@H]2CC/C(COC(=O)OC/C2=C/CC[C@@]4(C)O[C@H]4[C@H]4OC(=O)[C@@H](CN(C)C)[C@@H]4CC2)=C\CC[C@@]2(C)O[C@@H]32)c(O)c1C(N)=O`, the growth was -48.2% (active).
For the compound `CC[N+](CCCCCCCCCC[N+](CC)(c1ccccn1)c1ccccn1)(c1ccccn1)c1ccccn1`, the growth is -50.7% (active).
In the case of `CNCc1cccc2c1OCCOCCOCCN(C)S(=O)(=O)c1ccc(cc1)-c1cnc(N)c(n1)C(=O)N2`, the growth was -37% (active).
Take `O=S(=O)(O)CC(O)CN1CCN(CCO)CC1` (stereo not drawn): the growth is 96%.
For `CS(=O)c1cccc(-c2ccc3nc(N)n(-c4ccc(C(F)(F)F)cc4)c(=O)c3c2)c1` (stereo not drawn) the value was 100%.
In the case of `O=C(Cc1ccc(/C=C/C(=O)c2ncc[nH]2)cc1)Nc1ccc(F)cc1`, the growth is -17.3% (active).
For `COc1ccc2[nH]c(C(=O)OCc3ccc4cccc(O)c4n3)cc2c1`, the growth is -36.8% (active).
